High-throughput results deposited in PubChem BioAssay by National Center for Advancing Translational Sciences (NCATS).
The list is not random: actives were taken first. Their share in the collection is about 14%.
LmPK inh – blocks Leishmania mexicana pyruvate kinase activity; purified LmPK, Kinase-Glo ATP luminescence, 1 h; 290,000 compounds, 0.37% hits; Potency, µM (highest dose often 57.5 µM), without a hit: at the highest dose activity change, negative = inhibition, actives largely listed as inhibitors; also: potency is read from the fitted curve at half-maximal effect; % is scaled to controls: 0 for no effect and ±100 for the full control effect
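Pyruvate kinase activity monitored as ATP production (luciferase luminescence). Conditions: 0.1 nM enzyme, 0.5 mM PEP, 0.1 mM ADP, 1 h, RT; normalized against uninhibited and no-enzyme wells.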
FBPA Giardia inh – Giardia lamblia aldolase inhibition; A8B2U2; purified Giardia FBPA; Potency, µM (doses to about 59.6 µM), inactives show at the top dose activity, negative = inhibition, usual class: inhibitors; 290,000 compounds, 0.71% hits; AID 2451; also: potency is read from the fitted curve at half-maximal effect; % is scaled to controls: 0 for no effect and ±100 for the full control effect; nearly all actives have a fitted effect of over 55% in size
Target sequence (A8B2U2 whole entry, looked up): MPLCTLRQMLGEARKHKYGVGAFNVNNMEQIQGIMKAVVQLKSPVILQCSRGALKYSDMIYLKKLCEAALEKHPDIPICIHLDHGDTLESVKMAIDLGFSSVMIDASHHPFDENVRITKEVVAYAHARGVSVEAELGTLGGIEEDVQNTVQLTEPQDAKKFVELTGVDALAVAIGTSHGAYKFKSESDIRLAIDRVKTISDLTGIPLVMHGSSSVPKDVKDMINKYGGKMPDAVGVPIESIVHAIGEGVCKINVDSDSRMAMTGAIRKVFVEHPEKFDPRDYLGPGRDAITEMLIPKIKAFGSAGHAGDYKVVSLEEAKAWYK
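Giardia FBPA (40 nM reagent) was preincubated 10 min at RT with compound (up to 57.5 uM final), then substrate plus GAPDH/TPI/NAD/arsenate coupling system with diaphorase/resazurin was added; resorufin fluorescence (525/598 nm) was read after 20 min.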
CHX counter – counter-screen hit for Shiga toxin inhibitors, cycloheximide | 300,000 compounds, 12% hits | cell reporter, cycloheximide protein synthesis inhibition counterscreen | max response, %; in the data active = max response mostly above about 13%, no sharp cut-off; inactive = mostly below about 14%; also: read at 38.3 µM for the half of the compounds with a filed dose; 0% is about no effect
NS1 inh – blocks influenza NS1 protein function; 270,000 compounds, 0.4% hits; Potency, µM (series often up to 46.1 µM), for inactives: at the highest dose activity, positive = more growth; calls by dose curve; also: potency is read from the fitted curve at half-maximal effect; actives are rising curves; nearly all actives have a fitted effect of over 50% in size
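Compounds were scored for reversing the slow growth caused by influenza A NS1 in S. cerevisiae, measured by optical density at 600 nm. Assay medium contained 2% galactose at pH 6.0; NS1-free yeast of the same strain were the positive control.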
Shiga inhibitor – inhibitors of Shiga toxin in Vero cells. Vero cells, Shiga toxin protein synthesis inhibition reporter. AID 2315. 290,000 compounds, 9.2% hits. inhibition, % at 38.7 µM; in the data active = inhibition mostly above about 28%, no sharp cut-off; inactive = mostly below about 43%; also: 0% is about no effect
Starred values were filed as active, the others as inactive; ? = inconclusive; · = no result given; + = active, no number; [ ] = another dose, or the depositor's remark. Unless noted, calls follow the shape of the dose curve; as a rule, active = well fitted curve in the direction sought with a large enough effect; inconclusive = small, poorly fitted or top-dose-only effect, or another doubt; inactive = no such curve, though single readings can be large; an effect the other way counts as inactive or inconclusive.

SMILES | LmPK inh | FBPA Giardia inh | CHX counter | NS1 inh | Shiga inhibitor
CCC(=O)Nc1cccc(NC(=S)NC(=O)c2ccccc2)c1 | -1% | ? | 54* | -1% | 16*
Cc1cccc(CN2CC34C=CC(CC3S2(=O)=O)O4)c1 (centres undefined) | · | 8% | 27 | · | 38
N#Cc1cnc2cc(-c3ccccc3)nn2c1N | -8% | 4% | 18* | 3% | 29
CCOC(=O)/C=C(\C)N1N=C(c2ccccc2)CC1c1ccccc1 (centres undefined) | 0% | -1% | 42* | · | 100*
O=C(O)[C@H]1CCCC[C@@H]1c1c2ccc(=O)c(O)c-2oc2c(O)c(O)ccc12 | · | · | · | -5% | ·
CCOC(=O)c1sc(NC(=O)Nc2ccc(F)cc2)nc1C | 1% | -14% | 93* | -1% | 121*
COc1ccc(NC(=O)c2ccccc2NC(=O)COc2ccccc2)cc1 | 7% | -1% | -3 | 2% | 2
N#Cc1nc(-c2cccs2)oc1NCc1ccc(Cl)cc1 | 7% | -10% | 10 | -19% | 9
Cn1c(SCc2nc3ccccc3[nH]2)nnc1-c1cccnc1 | 0% | -16% | 14 | 12% | 31
COc1ccc(C(=O)NCCCN2CCCC2=O)cc1 | 1% | 0% | 9 | 4% | 12
CCOC(=O)c1cnc(SCc2ccc(C)cc2)nc1N | 6% | -5% | 33* | 0% | 106*
O=C(c1ccccc1)c1ccc2c(c1)OCCOCCOCCOCCO2 | -1% | 10% | 8 | 4% | 22
Cc1ccc(NC(=O)Cn2cccc2)cc1C | -8% | 0% | 15* | -5% | 33
CCN(CC)c1ccc(/C=N/NC(=S)NCc2ccccc2)c(O)c1 | 1% | -19% | -6 | 17% | -7
CNc1ccc(Br)cc(C(=O)/C=C/c2ccc(Cl)cc2Cl)c1=O | -1% | ? | 2 | 3% | -4
COc1cccc(NC(=O)COC(=O)c2nc3nccc(C)n3n2)c1 | -2% | -4% | 13* | 5% | 22
Cc1ccc(N(Cc2cc3ccc(C)cc3[nH]c2=O)C(=O)c2ccco2)cc1 | 2% | 1% | -1 | 2% | -3
CCc1ccc2[nH]c(C(=O)N(C)c3ccc(F)cc3F)cc2c1 | -1% | -9% | 12 | 7% | -4
COc1ccc(NC(=S)NNc2ccc(C(=O)O)cc2)cc1 | -2% | · | 42* | 8% | 38
Cc1ccc(-n2nnc3c(=O)n(CC(N)=O)cnc32)cc1 | 1% | 12% | -2 | -2% | -2
CN(C)CC(=O)c1c[nH]c2ccccc12 | 2% | 3% | -5 | 2% | -14
O=c1sc(/C=N/Nc2ccccc2)c(Cl)n1Cc1ccccc1 | 10% | 3% | 33* | 5% | +
Cc1cc(C(=O)COC(=O)c2cc(Cl)ccc2N)c(C)n1Cc1ccco1 | 1% | -9% | 91* | 22% | 119*
Cc1ccc(C(=O)NC(=S)Nc2ccc(NC(=O)c3cccc(Cl)c3)cc2)cc1 | -2% | 0% | 0 | -2% | -10
Cc1ccc(S(=O)(=O)N2CCCC2)cc1C(=O)N1CCC(C)CC1 | -5% | · | -1 | -1% | 1
SMILES | LmPK inh | FBPA Giardia inh | CHX counter | NS1 inh | Shiga inhibitor
Nc1cccc2c1C(=O)N(CCOc1ccc(F)cc1)C2=O | -4% | 11% | 54* | -5% | 140*
Cc1ccc(CNC(=O)Nc2ccccc2)c(C)c1 | -6% | -4% | 31* | -4% | 64*
COc1ccccc1C(=O)N=C1SC2CS(=O)(=O)CC2N1c1ccccc1 (centres undefined) | 5% | 11% | 9.8* | -5% | 22
CCOC(=O)Cn1cc(C(=O)c2ccccc2F)c2ccccc21 | 5% | -2% | 17* | -12% | 45
CCOc1c(C)cnc2c1c(=O)n(Cc1c(F)cccc1Cl)c(=O)n2C | -3% | 1% | -3 | -14% | 2
CCCOc1ccc(C2=NNC(c3cccs3)=Nc3ccc(OC)cc32)cc1 | 5% | -5% | 57* | ? | 98*
C=CCn1cccc(C(=O)Nc2cc(OC)cc(OC)c2)c1=O | -1% | 0% | 26* | · | 20
S=C(Nc1cccnc1)NC1CC2CCC1C2 (centres undefined) | -4% | · | 1 | 13% | 11
COc1ccc2[nH]c(=O)c(CNc3ccccc3C)cc2c1 | 3% | ? | 43* | -2% | 90*
CCn1c2ccccc2c2cc(NC(=O)c3ccco3)ccc21 | -5% | -12% | 18* | -54% | 41
CCCCC(=O)NNC(=S)NC(=O)c1ccc(C)cc1 | 0% | 3% | 22 | -72% | 49*
